# Test results as given in PubChem BioAssay (NCATS).
# Results filed as inconclusive are left out. Entries that show only a call come without a potency. Calls of active or inactive are those of the source. The call rests on the fitted dose curve; in most records, active means well fitted inhibition curve with a large enough effect; inconclusive means small, poorly fitted or top-dose-only effect; inactive means flat fitted curve, though single readings scatter.
# Target: Voltage-gated inwardly rectifying potassium channel KCNH2 (Homo sapiens) (UniProt Q12809)
# Sequence (Q12809 whole entry, looked up): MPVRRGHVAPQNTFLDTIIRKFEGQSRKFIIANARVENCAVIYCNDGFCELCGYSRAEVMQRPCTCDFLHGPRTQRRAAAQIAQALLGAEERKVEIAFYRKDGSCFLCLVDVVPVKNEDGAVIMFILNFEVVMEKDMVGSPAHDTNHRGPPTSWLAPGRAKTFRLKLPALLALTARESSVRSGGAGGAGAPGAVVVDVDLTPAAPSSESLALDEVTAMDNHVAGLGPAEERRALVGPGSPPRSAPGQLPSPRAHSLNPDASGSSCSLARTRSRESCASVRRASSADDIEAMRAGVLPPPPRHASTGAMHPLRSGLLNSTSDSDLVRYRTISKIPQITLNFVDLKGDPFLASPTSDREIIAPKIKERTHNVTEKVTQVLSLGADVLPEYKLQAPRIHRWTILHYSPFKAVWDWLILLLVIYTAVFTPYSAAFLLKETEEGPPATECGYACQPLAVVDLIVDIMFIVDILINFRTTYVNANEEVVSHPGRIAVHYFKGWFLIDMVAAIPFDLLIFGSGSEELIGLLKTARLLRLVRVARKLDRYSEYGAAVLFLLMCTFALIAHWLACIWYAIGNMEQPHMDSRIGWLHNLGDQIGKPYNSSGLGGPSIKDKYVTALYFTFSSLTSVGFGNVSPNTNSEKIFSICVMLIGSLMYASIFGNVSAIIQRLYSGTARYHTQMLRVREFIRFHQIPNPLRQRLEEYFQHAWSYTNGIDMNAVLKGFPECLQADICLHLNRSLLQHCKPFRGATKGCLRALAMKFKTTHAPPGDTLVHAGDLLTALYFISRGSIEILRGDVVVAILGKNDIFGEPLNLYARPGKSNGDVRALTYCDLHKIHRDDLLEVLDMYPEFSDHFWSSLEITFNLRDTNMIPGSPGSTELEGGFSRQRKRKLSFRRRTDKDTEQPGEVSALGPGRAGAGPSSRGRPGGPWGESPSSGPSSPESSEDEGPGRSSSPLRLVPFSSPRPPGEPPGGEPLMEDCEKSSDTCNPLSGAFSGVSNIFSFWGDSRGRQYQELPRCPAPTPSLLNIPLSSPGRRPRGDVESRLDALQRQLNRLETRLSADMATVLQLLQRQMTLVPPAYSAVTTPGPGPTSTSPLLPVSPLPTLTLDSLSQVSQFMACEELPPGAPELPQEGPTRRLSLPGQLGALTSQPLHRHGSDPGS
# Experiment: qHTS Assay for Small Molecule Inhibitors of the Human hERG Channel Activity (AID 588834);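 further: top concentration of the series differs between compounds; lower thallium flux fluorescence means stronger hERG block; nearly all actives have a fitted effect of over 50% in size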
# Conditions: U2OS BacMam hERG, FluxOR thallium flux fluorescence; series mostly up to 46.1 µM
# In short: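 Thallium serves as surrogate for K+ influx through BacMam-delivered hERG in U2OS cells. Compounds are added for about 10 minutes after dye loading; stimulation buffer then starts flux, monitored kinetically on FDSS.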
row,SMILES,Potency
1,O=C(OC1C[C@H]2CC[C@@H](C1)[N+]21CCCC1)C(O)(c1ccccc1)c1ccccc1 (some centres not stated),inactive
2,N=C(N)c1ccc2cc(OC(=O)c3ccc(N=C(N)N)cc3)ccc2c1,inactive
3,CC(S)C(=O)NCC(=O)O (configuration not stated),inactive
4,CC[C@]1(O)C[C@H]2CN(CCc3c([nH]c4ccccc34)[C@@](C(=O)OC)(c3cc4c(cc3OC)N(C=O)[C@H]3[C@@](O)(C(=O)OC)[C@H](OC(C)=O)[C@]5(CC)C=CCN6CC[C@]43[C@@H]65)C2)C1,inactive
5,CCOC(=O)c1c(C)n(C)c2ccc(O)cc12,inactive
6,O=C(O)c1cccc(-c2noc(-c3ccccc3F)n2)c1,inactive
7,CC(C)[C@H](N)C(=O)OCCOCn1cnc2c(=O)[nH]c(N)nc21,inactive
8,O=C(O)c1cn(-c2ccc(F)cc2)c2cc(N3CCNCC3)c(F)cc2c1=O,inactive
9,CCCCCCCCCCCCCCCCCCCCCCO,inactive
10,CCOc1cc(CC(=O)N[C@@H](CC(C)C)c2ccccc2N2CCCCC2)ccc1C(=O)O,inactive
11,O=C(NC(Cc1cc(=O)[nH]c2ccccc12)C(=O)O)c1ccc(Cl)cc1 (configuration not stated),inactive
12,Cc1cc(=O)oc2cc(O)ccc12,inactive
13,CN(C)C(=O)COC(=O)Cc1ccc(OC(=O)c2ccc(N=C(N)N)cc2)cc1,inactive
14,Cc1cc2c(s1)Nc1ccccc1N=C2N1CCN(C)CC1,inactive
15,Nc1cc(C(Cl)=C(Cl)Cl)c(S(N)(=O)=O)cc1S(N)(=O)=O,inactive
16,N=C(N=C(N)N)N1CCOCC1,inactive
17,C[C@H](Cn1cnc2c(N)ncnc21)OCP(=O)(O)O,inactive
